The text below walks through data of PubChem BioAssay (NCATS).

Results filed as inconclusive are left out. Activity calls are given as the source filed them. Unless noted, calls follow the shape of the dose curve; as a rule, active = well fitted curve in the direction sought with a large enough effect; inconclusive = small, poorly fitted or top-dose-only effect, or another doubt; inactive = no such curve, though single readings can be large; an effect the other way counts as inactive or inconclusive.

Test [1] addresses Guanine nucleotide-binding protein G(i) subunit alpha-1 (Homo sapiens) (UniProt P63096). In words: qHTS Assay for Inhibitors of RGS12 GoLoco Motif Activity (Green Fluorophore) (AID 879).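 Also: negative values mean loss of peptide binding seen as reduced polarization.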 Conditions: Galphai1/FITC-RGS12 GoLoco peptide, fluorescence polarization; series mostly up to 57.1 µM. The method in brief: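 Fluorescence polarization assay: 50 nM Gαi1 with 10 nM FITC-labeled RGS12 GoLoco peptide in 10 mM Tris pH 7.5, 150 mM NaCl, 0.1 mM GDP, 0.05% NP40, 10 min at room temperature with compound.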

Test [2] in a line: qHTS Assay for Identification of Small Molecule Antagonists for NFkB Signaling Pathway (AID 895; active = well fitted inhibition curve with a large enough effect in the signal ratio, with a control signal flat, not every such curve was filed as active; the % refers to the signal ratio). The note with it: NFkB beta-lactamase reporter cells, FRET ratio 460/530, stimulated with 10 pM TNF alpha; series mostly up to 38.3 µM. The method in brief:
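NFkB-bla ME-180 cervical carcinoma cells with beta-lactamase reporter under NFkB response element; compounds added, then TNF alpha at 10 pM final (EC50), 5 h at 37 C. LiveBLAzer substrate 2 h, room temperature; emission 460/530 nm at 405 nm excitation.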
For orientation: Quantitative high-throughput screening tests each substance at several concentrations.

The target in test [3] is Pyruvate kinase (Leishmania mexicana) (UniProt Q27686). In words: qHTS Validation Assay for Inhibitors of Leishmania Mexicana Pyruvate Kinase (AID 945). Also: potency is read from the fitted curve at half-maximal effect. Conditions: purified L. mexicana pyruvate kinase, enzyme activity, E451W mutant enzyme; series mostly up to 57.5 µM. Summed up: (§1)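 Substrate mix (0.5 mM PEP, 0.1 mM ADP, 7 mM MgCl2, 50 mM KCl, pH 7.2 imidazole) received compound by pin tool, then 0.2 nM LmPYK E451W. After 1 h at room temperature, PKLight was added and luminescence measured.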

Test [4] concerns the target Pyruvate kinase PKM (Homo sapiens) (UniProt P14618). In words: qHTS Assay for Activators of Human Muscle Pyruvate Kinase (AID 954; active = well fitted curve in the direction sought with a large enough effect, not every such curve was filed as active). The note with it: purified human muscle pyruvate kinase, luciferase-coupled luminescence, 1 h; series mostly up to 57.5 µM. The method in brief:
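Reaction: 0.1 nM purified PKM2 with 0.5 mM phosphoenolpyruvate and 0.1 mM ADP, room temperature, 1 h. Readout: luciferase-based ATP luminescence after stop reagent. Activators judged against a 0.3 nM enzyme column.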

Test [5] has the same target. The experiment in a line: qHTS Assay for Inhibitors of Human Muscle Pyruvate Kinase (AID 958). Conditions: purified human PKM enzyme activity. Summed up:
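Luminescence from a luciferase ATP-detection/stop reagent reported PKM2 activity. Reactions contained 0.1 nM purified human enzyme, 0.5 mM PEP, 0.1 mM ADP and 7 mM MgCl2 at pH 7.2, run 1 h at RT.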

The target of test [6] is Pyruvate kinase (Leishmania mexicana) (UniProt Q27686). The experiment in a line: qHTS Validation Assay for Activators of Leishmania Mexicana Pyruvate Kinase (AID 959). Conditions: purified L. mexicana pyruvate kinase, enzyme activity; series mostly up to 57.5 µM. The method in brief: as §1
The target in test [7] is Alpha-galactosidase A (Homo sapiens) (UniProt P06280). In words: Counterscreen for Glucocerebrosidase Inhibitors: qHTS Assay for Human alpha-Galactosidase at pH 4.5 (AID 992). Conditions: purified enzyme, fluorogenic substrate; series mostly up to 76.9 µM. The method in brief: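 Concentration-response curves (0.7 nM to 77 uM final) were modeled with the Hill equation to give AC50. Reactions: 2 nM enzyme, 80 uM fluorogenic alpha-galactoside, pH 4.5 citric acid buffer, 20 min, room temperature.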
Background: Counterscreens check selectivity or assay interference.

The target of test [8] is alpha-glucosidase (Oryza sativa, rice) (UniProt Q653V4). The experiment in a line: Counterscreen for Glucocerebrosidase Inhibitors: qHTS Assay for Rice alpha-Glucosidase at pH 5.0 (AID 997). Conditions: rice alpha-glucosidase enzyme activity; series mostly up to 76.9 µM. The method in brief:
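Rice alpha-glucosidase (4 nM final) with 400 uM 4-methylumbelliferyl-alpha-D-glucopyranoside in citrate buffer pH 5.0, 20 min at room temperature, stopped at pH 10; fluorescence 365/440 nm, compounds 0.7 nM–77 uM, AC50 from Hill fits.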

For test [9], the target named is DNA dC->dU-editing enzyme APOBEC-3G (Homo sapiens) (UniProt Q9HC16). The experiment in a line: qHTS for inhibitors of Vif-A3G interactions: Validation (AID 588379). Conditions: Vif-A3G protein interaction assay; series mostly up to 46.1 µM. Summed up: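 HeLa cells stably expressing Vif and A3G-eYFP, 700 cells/well, incubated overnight at 37 deg C, then exposed to compound overnight at 37 deg C. Inhibition of Vif-mediated degradation read as increased yellow fluorescence (Ex 488/Em 500-530) by laser-scanning cytometry.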

The nature of test [10]: S16 Schwann cell viability assay (CellTiter-Glo assay) (AID 624031).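 Also: cellular ATP luminescence as a viability measure; nearly all actives have a fitted effect of over 70% in size.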 Conditions: S16 rat Schwann cells viability, 24 h; series mostly up to 57.5 µM. The method in brief:
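Luminescent ATP read-out (CellTiter-Glo) after 24 h compound exposure of native S16 rat Schwann cells at 37 °C. Signals were normalized between cell-free wells and DMSO-treated cells, set as 0% activity.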
A general note: In ATP-based viability assays light output follows the ATP content of the culture.

Test [11] is described as follows: S16 Schwann cell PMP22 intronic element firefly luciferase assay (AID 624032). Also: nearly all actives have a fitted effect of over 30% in size. Conditions: S16 rat Schwann cells, PMP22 element FLuc, 24 h; series mostly up to 57.5 µM. The method in brief:
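Rat S16 Schwann cells stably carrying a PMP22 intronic element-driven Fluc reporter were seeded overnight, then exposed to compounds for 24 h at 37 °C. Luminescence was normalized to PTC124 (positive control) and DMSO (0% activity).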

The test system of test [12] is CP260. The experiment in a line: qHTS profiling for inhibitors of Plasmodium falciparum proliferation (AID 504749). Also: nearly all actives have a fitted effect of over 60% in size. Conditions: P. falciparum in erythrocytes, SYBR Green DNA, 72 h; series mostly up to 28.7 µM. The method in brief: (§2)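 Parasite proliferation within erythrocytes, 72 h exposure. Endpoint: SYBR Green I fluorescence after overnight lysis at room temperature. Controls: 0.29 uM artemisinin, DMSO.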

Test [13] deals with CP297. The description is as above. The note with it: P. falciparum in erythrocytes, SYBR Green DNA, 72 h; series mostly up to 28.7 µM. Summed up: as §2
Test [14] relates to CP315. The description is as above. The note with it: P. falciparum in erythrocytes, SYBR Green DNA, 72 h; series mostly up to 28.7 µM. Summed up: as §2
Test [15] relates to JCK. The description is as above. Conditions: P. falciparum in erythrocytes, SYBR Green DNA, 72 h; series mostly up to 28.7 µM. Summed up:
as §2

For test [16], the system named is TAB165. Described as above. Conditions: P. falciparum in erythrocytes, SYBR Green DNA, 72 h; series mostly up to 28.7 µM. Summed up: as §2

Sequence of Pyruvate kinase (Leishmania mexicana) (Q27686 2-499 E452W): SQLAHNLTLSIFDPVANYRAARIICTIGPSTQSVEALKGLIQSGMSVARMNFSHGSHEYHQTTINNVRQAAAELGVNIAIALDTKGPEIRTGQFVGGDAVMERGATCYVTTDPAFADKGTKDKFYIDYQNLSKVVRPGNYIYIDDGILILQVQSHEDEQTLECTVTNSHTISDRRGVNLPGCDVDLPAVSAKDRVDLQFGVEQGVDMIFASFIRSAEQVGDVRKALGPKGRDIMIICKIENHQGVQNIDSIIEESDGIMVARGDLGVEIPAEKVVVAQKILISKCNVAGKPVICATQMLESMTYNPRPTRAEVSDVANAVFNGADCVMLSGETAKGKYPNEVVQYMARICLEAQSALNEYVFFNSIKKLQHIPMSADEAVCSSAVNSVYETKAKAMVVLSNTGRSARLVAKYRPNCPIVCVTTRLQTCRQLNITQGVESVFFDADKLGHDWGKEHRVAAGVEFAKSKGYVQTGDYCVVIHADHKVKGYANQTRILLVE
Sequence of Pyruvate kinase PKM (Homo sapiens) (P14618 whole entry, looked up): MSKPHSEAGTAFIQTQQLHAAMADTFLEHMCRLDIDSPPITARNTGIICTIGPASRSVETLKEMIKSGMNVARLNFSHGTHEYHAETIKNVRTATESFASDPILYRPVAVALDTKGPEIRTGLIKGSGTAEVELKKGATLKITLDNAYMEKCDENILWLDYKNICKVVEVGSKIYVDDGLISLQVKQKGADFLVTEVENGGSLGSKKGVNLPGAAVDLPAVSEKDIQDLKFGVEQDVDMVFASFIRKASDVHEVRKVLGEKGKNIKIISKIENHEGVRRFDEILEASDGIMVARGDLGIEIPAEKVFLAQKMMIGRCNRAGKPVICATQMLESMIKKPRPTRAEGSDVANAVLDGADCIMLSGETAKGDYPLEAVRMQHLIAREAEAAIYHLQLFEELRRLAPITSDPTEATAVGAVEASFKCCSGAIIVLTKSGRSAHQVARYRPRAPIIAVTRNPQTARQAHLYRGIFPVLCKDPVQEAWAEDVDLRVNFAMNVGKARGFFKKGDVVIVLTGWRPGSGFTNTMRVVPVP
Sequence of DNA dC->dU-editing enzyme APOBEC-3G (Homo sapiens) (Q9HC16 whole entry, looked up): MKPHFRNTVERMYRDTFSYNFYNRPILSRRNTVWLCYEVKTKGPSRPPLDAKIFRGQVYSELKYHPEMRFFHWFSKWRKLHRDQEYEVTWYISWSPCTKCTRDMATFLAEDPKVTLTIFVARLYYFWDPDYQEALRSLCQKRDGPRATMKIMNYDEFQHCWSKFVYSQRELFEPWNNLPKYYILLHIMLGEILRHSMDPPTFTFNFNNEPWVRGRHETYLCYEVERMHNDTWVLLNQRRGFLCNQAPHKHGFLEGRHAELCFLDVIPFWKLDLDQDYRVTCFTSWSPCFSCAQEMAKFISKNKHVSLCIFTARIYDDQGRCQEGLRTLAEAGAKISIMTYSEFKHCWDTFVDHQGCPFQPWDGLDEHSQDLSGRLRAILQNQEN
Sequence of Alpha-galactosidase A (Homo sapiens) (P06280 whole entry, looked up): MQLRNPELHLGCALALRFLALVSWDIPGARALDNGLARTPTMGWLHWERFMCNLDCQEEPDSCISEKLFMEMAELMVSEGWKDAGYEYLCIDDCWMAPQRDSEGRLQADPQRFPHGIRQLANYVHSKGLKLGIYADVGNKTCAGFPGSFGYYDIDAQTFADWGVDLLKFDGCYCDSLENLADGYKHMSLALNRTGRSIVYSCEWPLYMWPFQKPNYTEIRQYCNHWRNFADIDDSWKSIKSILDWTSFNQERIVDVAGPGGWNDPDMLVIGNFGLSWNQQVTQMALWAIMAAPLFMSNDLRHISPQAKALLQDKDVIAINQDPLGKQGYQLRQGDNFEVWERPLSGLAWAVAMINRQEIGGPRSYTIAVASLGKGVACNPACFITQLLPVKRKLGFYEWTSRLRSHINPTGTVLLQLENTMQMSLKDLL
Sequence of Guanine nucleotide-binding protein G(i) subunit alpha-1 (Homo sapiens) (P63096 whole entry, looked up): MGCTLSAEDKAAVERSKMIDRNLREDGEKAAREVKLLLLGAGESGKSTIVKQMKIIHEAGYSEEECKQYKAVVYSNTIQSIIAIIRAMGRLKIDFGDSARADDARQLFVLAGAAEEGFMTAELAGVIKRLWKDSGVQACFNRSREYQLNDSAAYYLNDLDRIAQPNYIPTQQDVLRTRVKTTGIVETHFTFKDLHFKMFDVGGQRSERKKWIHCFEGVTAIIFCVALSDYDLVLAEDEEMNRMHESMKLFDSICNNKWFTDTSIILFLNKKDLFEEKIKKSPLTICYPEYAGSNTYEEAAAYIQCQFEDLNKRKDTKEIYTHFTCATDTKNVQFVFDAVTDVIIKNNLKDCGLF

In the case of `Oc1ccc(/C=C\c2cc(O)cc(O)c2)cc1`, the compound was classed as inactive in test [1], in test [4], in test [6], in test [7], in test [8] and in test [9]. The compound was called inactive in test [10]. Besides, the Potency entry in [2], in test [11], in test [12], in test [13], in test [14] and in test [15] was “inactive” each time. In addition, the Potency result in test [16] is “inactive”. Moreover, the Potency in test [3] was 2.51 µM (active); in test [5] it was 3.16 µM (active).
